{"source": "PubChem BioAssay AID602292", "about": "(National Center for Advancing Translational Sciences (NCATS), 2012)", "note": "About 380 (29%) of roughly 1,300 compounds were called active. Not shown: some 37% with an inconclusive outcome. The list shows a part of the results. A number with no mark means an inactive call. The call rests on the fitted dose curve; in most records, active means well fitted inhibition curve with a large enough effect; inconclusive means small, poorly fitted or top-dose-only effect; inactive means flat fitted curve, though single readings scatter. On the % scale 0 is the no-effect control and ±100 the full control effect; potency means the concentration at half of the fitted maximal effect.", "data": [{"molecular_target": "Thyrotropin receptor (Homo sapiens) (UniProt P16473)", "sequence (P16473 whole entry, looked up)": "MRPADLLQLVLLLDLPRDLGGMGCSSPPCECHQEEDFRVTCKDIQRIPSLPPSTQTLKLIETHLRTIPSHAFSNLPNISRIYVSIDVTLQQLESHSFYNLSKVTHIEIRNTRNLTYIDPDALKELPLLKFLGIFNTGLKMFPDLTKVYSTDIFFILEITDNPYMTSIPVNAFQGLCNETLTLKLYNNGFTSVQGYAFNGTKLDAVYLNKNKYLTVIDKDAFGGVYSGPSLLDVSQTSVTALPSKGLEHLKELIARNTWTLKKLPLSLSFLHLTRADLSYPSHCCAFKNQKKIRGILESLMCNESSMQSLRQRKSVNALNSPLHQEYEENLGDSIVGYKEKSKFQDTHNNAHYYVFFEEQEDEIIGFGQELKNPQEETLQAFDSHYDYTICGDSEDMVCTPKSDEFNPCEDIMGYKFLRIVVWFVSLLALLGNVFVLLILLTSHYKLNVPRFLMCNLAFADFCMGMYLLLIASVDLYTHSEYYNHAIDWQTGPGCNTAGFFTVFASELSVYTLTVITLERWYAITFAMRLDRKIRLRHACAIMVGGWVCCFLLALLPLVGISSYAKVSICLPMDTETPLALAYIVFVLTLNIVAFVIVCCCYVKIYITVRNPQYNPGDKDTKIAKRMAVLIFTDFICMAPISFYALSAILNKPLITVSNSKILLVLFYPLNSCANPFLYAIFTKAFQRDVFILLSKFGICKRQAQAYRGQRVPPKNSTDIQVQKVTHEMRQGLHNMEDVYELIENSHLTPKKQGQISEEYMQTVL", "assay": "qHTS for antagonists of the Thyroid Stimulation Hormone Receptor: Hit Validation in Primary Screen; further: nearly all actives have a fitted effect of over 80% in size;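 on activity change, negative = inhibition: cAMP by competitive HTRF where cellular cAMP lowers the 665 nm FRET signal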", "settings": "TSHR-expressing cells, cAMP antagonist mode; series mostly up to 58 µM; activity change, negative = inhibition: at the top concentration", "outline": "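TSHR-expressing cells were pretreated with compound, then stimulated with TSH at EC80 (4nM final) for 2 hours at 37 deg C. Cellular cAMP measured by competitive HTRF (anti-cAMP cryptate, cAMP-d2) after 30 min at room temperature.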", "units": {"activity change, negative = inhibition": "%"}, "values": [{"smiles": "COc1ccc(-c2nnc(NC(=O)c3ccc4c(c3)OCCO4)o2)cc1", "activity change, negative = inhibition": -4.12}, {"smiles": "Cc1ccc(NC(=O)CCc2nnc3ccc(NCc4ccco4)nn23)nc1", "activity change, negative = inhibition": -7.92}, {"smiles": "Cc1cc(C)c2oc(C(=O)Nc3ccc(S(=O)(=O)Nc4nccc(C)n4)cc3)cc(=O)c2c1", "activity change, negative = inhibition": -4.03}, {"smiles": "O=C(Nc1nc2ccc(F)cc2s1)C1CCN(S(=O)(=O)c2cc([N+](=O)[O-])ccc2Cl)CC1", "Potency": "19 µM (active)"}, {"smiles": "CN1C(=O)/C(=C/c2ccc(OCc3ccccc3F)cc2)NC1=S", "activity change, negative = inhibition": -0.922}, {"smiles": "O=[N+]([O-])c1ccc(NC(=S)NCc2ccc(F)cc2)cc1", "Potency": "9.53 µM (active)"}, {"smiles": "Cc1cccc(OCc2nnc(SCC(=O)N3c4ccccc4CCc4ccccc43)o2)c1", "activity change, negative = inhibition": -4.87}, {"smiles": "Cc1cccc(NC(=O)C2CCN(S(=O)(=O)c3ccc4c(c3)NC(=O)CO4)CC2)c1", "activity change, negative = inhibition": -1.24}, {"smiles": "O=C(NC1CCOc2ccccc21)c1ccccn1", "note": "(stereo unspecified)", "activity change, negative = inhibition": -1.38}, {"smiles": "COc1cc(NC(=O)C(C)C)ccc1NC(=O)c1ccco1", "activity change, negative = inhibition": -9.42}, {"smiles": "NC(=O)c1ccc(CN2CCc3ccccc3C2)cc1", "activity change, negative = inhibition": 0.0288}, {"smiles": "Nc1ncc(Br)cc1S(=O)(=O)Nc1cc(C(F)(F)F)cc(C(F)(F)F)c1", "Potency": "12 µM (active)"}, {"smiles": "N#Cc1c(F)cccc1N1CCN(Cc2ccc3c(c2)OCO3)CC1", "activity change, negative = inhibition": -2.54}, {"smiles": "O=C(Nc1ccc(Br)cc1)c1cccc(S(=O)(=O)Nc2cnc3ccccc3c2)c1", "Potency": "21.3 µM (active)"}, {"smiles": "O=C(Nc1cccc(Cl)c1)c1cc(N=Nc2ccc([N+](=O)[O-])cc2Cl)ccc1O", "Potency": "0.478 µM (active)"}, {"smiles": "Cc1ccc(SCC(=O)NCc2ccccc2C)cc1", "activity change, negative = inhibition": -8.01}, {"smiles": "Cc1cc(C)cc(OC(C)C(=O)NCCCn2ccnc2)c1", "note": "(stereo unspecified)", "activity change, negative = inhibition": -1.84}, {"smiles": "Nc1c(C(=O)NCc2ccc3c(c2)OCO3)nnn1CC(=O)Nc1ccc(Br)cc1", "activity change, negative = inhibition": -2.74}, {"smiles": "O=C(c1ccc2c(=O)n(Cc3ccc4c(c3)OCO4)c(=S)[nH]c2c1)N1CCCCC1", "activity change, negative = inhibition": -8.61}, {"smiles": "CCCn1c(=O)c2[nH]c(C3CCCC3)nc2n(CCC)c1=O", "activity change, negative = inhibition": -2.13}, {"smiles": "Clc1ccc2c(c1)-c1nnc(Br)n1-c1ccccc1S2", "Potency": "26.9 µM (active)"}, {"smiles": "CS(=O)(=O)c1ccc(N2CCN(c3ccccn3)CC2)c([N+](=O)[O-])c1", "activity change, negative = inhibition": -8.56}, {"smiles": "Cc1ccc(Nc2cc(C)nc3ccc(C)cc23)cc1", "activity change, negative = inhibition": -5.56}, {"smiles": "COc1ccc(NC(=O)/C(Cl)=C(/Cl)S(=O)Cc2ccccc2Cl)cn1", "note": "(stereo unspecified)", "Potency": "21.3 µM (active)"}, {"smiles": "S=C(Nc1ccc(Oc2ccccc2)cc1)NC1CCCCCC1", "Potency": "12 µM (active)"}, {"smiles": "O=C(NC(Nc1nc2ccc([N+](=O)[O-])cc2s1)(C(F)(F)F)C(F)(F)F)c1cccnc1", "Potency": "7.57 µM (active)"}, {"smiles": "O=C(CSc1ccc(F)cc1)N1CCC(c2nc3ccccc3s2)CC1", "Potency": "37.9 µM (active)"}, {"smiles": "Cc1nc2ccccc2n1CCOc1ccccc1", "activity change, negative = inhibition": -5.04}, {"smiles": "O=C(CN1C(=O)NC2(CCCCCC2)C1=O)N1CCC(Cc2ccccc2)CC1", "Potency": "21.3 µM (active)"}, {"smiles": "Clc1ccc(C2Nc3cccc4cccc(c34)N2)cc1", "activity change, negative = inhibition": -8.7}, {"smiles": "CC(C)(C)NC(=O)C(c1ccc(O)cc1)N(Cc1ccccc1)C(=O)CCC(=O)Nc1nccs1", "note": "(stereo unspecified)", "activity change, negative = inhibition": -6.86}, {"smiles": "Cc1ccc(S(=O)(=O)Nc2ccc(N=Nc3ccc(O)cc3)cc2)cc1", "Potency": "30.1 µM (active)"}, {"smiles": "CCn1nnc2cc(C(=O)NCC(c3ccccc3OC)N(C)C)ccc21", "note": "(stereo unspecified)", "activity change, negative = inhibition": -6.48}, {"smiles": "O=C1CSc2nc3ccccc3n21", "activity change, negative = inhibition": -1.58}, {"smiles": "CS(=O)(=O)N1CCc2cc(C(=O)Nc3ccc(COCC(F)(F)F)cc3)ccc21", "activity change, negative = inhibition": -11.9}, {"smiles": "Cc1cc(C)n(C(=O)/C(C#N)=N/Nc2cc(Cl)cc(Cl)c2)n1", "Potency": "4.78 µM (active)"}, {"smiles": "CC(=O)Oc1c(C)cc(Cl)cc1C(=O)Nc1ccc([N+](=O)[O-])cc1Cl", "Potency": "0.478 µM (active)"}, {"smiles": "Cc1ccc(S(=O)(=O)Oc2ccc(/C=C(/NC(=O)c3ccccc3)C(=O)Nc3ccccc3)cc2)cc1", "activity change, negative = inhibition": -1.41}, {"smiles": "COc1ccc(NC(=O)/C(Cl)=C(/Cl)S(=O)Cc2ccc(Cl)cc2)cn1", "note": "(stereo unspecified)", "Potency": "30.1 µM (active)"}, {"smiles": "C#C[C@]1(OC(C)=O)CCC2C3CCC4=CC(=O)CC[C@@H]4C3CC[C@@]21C", "note": "(stereo partly specified)", "Potency": "13.5 µM (active)"}, {"smiles": "Cc1ccc(CS(=O)(=O)c2ncc(Cl)c(C(=O)Nc3nnc(C(C)C)s3)n2)cc1", "Potency": "23.9 µM (active)"}, {"smiles": "O=C(N=C1SC2CS(=O)(=O)CC2N1c1ccc(F)cc1)C1CC1", "note": "(stereo unspecified)", "activity change, negative = inhibition": -2.68}, {"smiles": "Cc1ccc(-n2nc3c(=O)n(C(C)C(=O)NC4CC4)nc(C)c3c2C)cc1", "note": "(stereo unspecified)", "activity change, negative = inhibition": -5.96}, {"smiles": "N#CC1=C(N)NC(SCc2ccc(Br)cc2)=C(C#N)C12CCCCC2", "Potency": "23.9 µM (active)"}, {"smiles": "Nc1ccn(Cc2ccccc2F)n1", "activity change, negative = inhibition": -2.59}, {"smiles": "O=C(Nc1ccc(Cl)c(Cl)c1)Nc1ccccc1O", "Potency": "21.3 µM (active)"}, {"smiles": "Cc1ccc(Cl)cc1NC(=O)c1cc2ccccc2cc1O", "Potency": "3.79 µM (active)"}, {"smiles": "Cc1ccc(CNC(=O)CSc2nnc3c(n2)[nH]c2ccccc23)cc1", "activity change, negative = inhibition": -0.519}, {"smiles": "COc1ccc(OCC(=O)NC(=S)Nc2ccc(N3CCOCC3)c(Cl)c2)cc1", "Potency": "19 µM (active)"}, {"smiles": "O=C(NCCc1ccccc1)c1cc2ccccc2oc1=O", "activity change, negative = inhibition": -2.82}, {"smiles": "O=C(CSc1nnc(-c2ccncc2)n1Cc1ccco1)Nc1nc(-c2ccccc2)cs1", "Potency": "21.3 µM (active)"}, {"smiles": "CSCc1cc(N2CCOCC2)nc(SCc2ccc(Cl)cc2Cl)n1", "activity change, negative = inhibition": -10.1}, {"smiles": "CC(=O)c1cccc(NC(=O)CCCSc2ccccc2)c1", "activity change, negative = inhibition": -8.01}, {"smiles": "COc1ccc(/C=C/C(=O)Nc2nc(C)cc(C)n2)cc1OC", "activity change, negative = inhibition": -1.33}, {"smiles": "Cc1cccc(OC2CCN(Cc3nc(CC4CC4)no3)CC2)c1", "activity change, negative = inhibition": -10.7}, {"smiles": "O=C(Nc1ccncc1)Nc1cc(Cl)ccc1Cl", "activity change, negative = inhibition": -11.4}, {"smiles": "COc1ccc(NS(=O)(=O)c2cc(NC(=O)/C=C/c3cc(OC)ccc3OC)ccc2N2CCCCC2)cc1", "activity change, negative = inhibition": -12.9}, {"smiles": "COc1cc(C(C(=O)NCc2ccccc2)N(C(=O)c2snc(C(N)=O)c2N)C2CCCC2)cc(OC)c1OC", "note": "(stereo unspecified)", "activity change, negative = inhibition": -6.63}, {"smiles": "Cc1ccccc1NC(=O)Cc1nc(COC(=O)c2cccc([N+](=O)[O-])c2)cs1", "activity change, negative = inhibition": -2.22}, {"smiles": "CCN1C(=NCc2ccc(OC)cc2)N[C@@H](CCc2ccccc2)[C@H](C(=O)NCc2ccc(OC)cc2)[C@H]1C", "activity change, negative = inhibition": -6.54}, {"smiles": "COc1ccc(-c2cc3c(=O)n(CC(=O)NCc4cccnc4)nc(C)n3n2)cc1", "activity change, negative = inhibition": -5.13}]}]}
